From PubChem BioAssay (NCI) come the findings set out here.

The panel holds about 79,000 compounds, 15% with a hit somewhere; the sample as a whole holds those more often. A number with no mark means an inactive call. The source made the active and inactive calls. Cut-off read from the data, not from the text of the source: active = growth inhibition above about 70%; inactive = the rest.

The first assay in a line: NCI Yeast Anticancer Drug Screen. Data for the rad50 strain (AID 155).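 Note: 0% = growth of vehicle-only cultures of the same strain.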 The conditions noted are these: S. cerevisiae rad50 strain growth inhibition; at 50.0 µM; hits give high values. In short, it runs like this:
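Inhibition values express reduced yeast growth in compound-treated cultures relative to vehicle-treated controls.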
`C[N+](C)(C)C1(Cc2ccccc2)c2ccccc2-c2ccc(Cl)cc21` (stereo not given): the growth inhibition was 29.1%.

As to `N#CC(c1cnc2ccccc2n1)c1cccc2ccccc12` (stereo not given), the growth inhibition was -0.3%.

As to `O=[N+]([O-])c1ccc(S(=O)(=O)Nc2c([N+](=O)[O-])cc([N+](=O)[O-])c3ccccc23)cc1`, the growth inhibition is 36.6%.

Turning to `N#CC(C#N)=C1C=Cc2ccccc2O1`, the growth inhibition was 27.9%.

As for `N#CC(=C1CCCCC1)c1ccccc1`, the growth inhibition is -14.1%.

Take `CC(=O)OCCn1cnc2c(NCC=C(C)C)ncnc21`: the growth inhibition was -28.4%.

Take `Cc1ccc([Si](C)(C)c2ccccc2)cc1`: the growth inhibition was -2.4%.

In the case of `COC(=O)c1cc([N+](=O)[O-])cc2ccccc12`, the growth inhibition was 35.8%.

For `Cn1c(N)c(C(=O)/C=C/c2ccccc2)c(=O)n(C)c1=O`, the growth inhibition is 11.4%.

Turning to `CC1CN(c2ccc(Cl)cc2)CC(C)OC(=O)O1` (stereo not given), the growth inhibition was 18.8%.

For `CCc1c(Cl)nc(N)nc1Nc1ccc(C)cc1`, the growth inhibition is -20.7%.

Regarding `CC[C@H]1CN(C)[C@H]2Cc3c([nH]c4ccccc34)C(=O)C[C@H]1C2C(=O)OC` (stereo not given in full), the growth inhibition is -0.35%.

As to `CC(=O)N(C)c1ccc(N=CN(C)C)cc1`, the growth inhibition is -80.3%.

Turning to `CN=[N+]([O-])c1ccccc1`, the growth inhibition was 1.75%.

Regarding `O=C(O)c1ccc(C2CCCCC2O)cc1` (stereo not given), the growth inhibition is 2.05%.

As to `CCCCCCCC(CCCCCCC)C(=O)OCCO`, the growth inhibition was -7.4%.

Take `S=C1Cc2c(-c3ccccc3)cc(-c3ccc(Cl)cc3)nc2-c2ccccc2N1`: the growth inhibition is 8.75%.

`COc1ccc(CCN=C2CCC(C(=O)NCCc3ccc(OC)c(OC)c3)N2)cc1OC` (stereo not given): the growth inhibition is -12.9%.

For the compound `CCCCCCCCCCC1OCC(CC)([N+](=O)[O-])CO1` (stereo not given), the growth inhibition is 10.2%.

Consider `CCOC(=O)c1ccc(NC(=O)/C=C/c2ccccc2)cc1`, for which the growth inhibition was -4.55%.

Consider `CCN(CC)CCOCC(=O)Nc1ccccc1C`, for which the growth inhibition was -17.3%.

Regarding `CCCCCCCCC1CCC(=O)O1` (stereo not given), the growth inhibition is 19.8%.

Take `CCCCCC1OCC(C)(C)CO1`: the growth inhibition is 3.95%.

As to `O=[N+]([O-])c1cccc(-c2cc3ccccn3c2)c1`, the growth inhibition is 28.9%.

`C(=Nc1ccc(N2CCOCC2)cc1)c1ccc2c(c1)OCO2`: the growth inhibition is -15.4%.

Consider `CCOC(=O)C(CN)c1ccccc1` (stereo not given), for which the growth inhibition was -9.15%.

`Cc1cc2c3ccccc3n(C)c2c2c1C(=O)c1ccccc1C2=O`: the growth inhibition is 15.8%.

Take `CCOc1ccc(C2=NN(CC)C(=O)C(C3C(=O)N(c4ccccc4)N=C3C)C2)cc1` (stereo not given): the growth inhibition is 4.8%.

For `CNc1ccc2c(c1)C(=O)c1ccccc1-2`, the growth inhibition was 11.1%.

Turning to `CCN(CC)CCC(=O)O[C@H]1CC[C@H](CC(C)[C@H]2CC(=O)C(C)C=C(C)[C@H](OC(=O)CCN(CC)CC)C(OC)C(=O)[C@@H](C)CC(C)/C=C/C=C/C=C(C)C(OC)CC3CC[C@H](C)[C@](O)(O3)C(=O)C(=O)N3CCCCC3C(=O)O2)CC1OC` (stereo not given in full), the growth inhibition was 89.6% (active).

Take `CNC(C)C#N` (stereo not given): the growth inhibition is -17.7%.

As for `Cc1ccc(NCCN)c2c(=O)c3cc(O)ccc3sc12`, the growth inhibition is 86% (active).

Consider `Cc1cc2ccccc2n1C`, for which the growth inhibition was 4.05%.

Regarding `O=C(/C=C(\N=P(c1ccccc1)(c1ccccc1)c1ccccc1)C(F)(F)C(F)(F)C(F)(F)C(F)(F)C(F)(F)C(F)(F)C(F)(F)F)c1ccccc1`, the growth inhibition was -16.1%.

For `OC(CCl)CN1CCN(CC(O)CCl)CC1` (stereo not given), the growth inhibition was -3.05%.

With `CC(C)(C)OC(=O)NC(CC(N)=O)C(=O)O` (stereo not given), the growth inhibition was 23.1%.

`CN(C)Cc1ccccc1C(=C(c1ccccc1)c1ccccc1)c1ccccc1`: the growth inhibition is -15.1%.

Take `CC[N+](C)(CC)c1cccc(OC(=O)N2CCCCC2)c1`: the growth inhibition is 7.8%.

Regarding `COC(=O)c1sc2c(=O)c(C(=O)OC)c(C(=O)OC)sc2c(=O)c1C(=O)OC`, the growth inhibition is 23.1%.

For `CCOC(=O)C1=C(C)NC(C)=C(C(=O)OCC)C1C`, the growth inhibition was -29.1%.

The nature of another assay: NCI Yeast Anticancer Drug Screen. Data for the mec2-1 strain (AID 157). The conditions noted are these: S. cerevisiae mec2-1 strain, at 50.0 µM, hits give high values. Put shortly: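 Compounds were applied to mec2-1 yeast cells. Their growth was then compared with that of vehicle-treated cultures to give growth inhibition.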
On to `C[N+](C)(C)C1(Cc2ccccc2)c2ccccc2-c2ccc(Cl)cc21` (stereo not given), for which the growth inhibition is 4.85%.

Take `N#CC(c1cnc2ccccc2n1)c1cccc2ccccc12` (stereo not given): the growth inhibition was 5.9%.

For `O=[N+]([O-])c1ccc(S(=O)(=O)Nc2c([N+](=O)[O-])cc([N+](=O)[O-])c3ccccc23)cc1`, the growth inhibition is -3.9%.

`N#CC(C#N)=C1C=Cc2ccccc2O1`: the growth inhibition was -1.35%.

On to `N#CC(=C1CCCCC1)c1ccccc1`, for which the growth inhibition was -21.2%.

In the case of `CC(=O)OCCn1cnc2c(NCC=C(C)C)ncnc21`, the growth inhibition was -12.4%.

For the compound `Cc1ccc([Si](C)(C)c2ccccc2)cc1`, the growth inhibition is 13.6%.

`COC(=O)c1cc([N+](=O)[O-])cc2ccccc12`: the growth inhibition was -24.6%.

As for `Cn1c(N)c(C(=O)/C=C/c2ccccc2)c(=O)n(C)c1=O`, the growth inhibition was -17.5%.

For the compound `CC1CN(c2ccc(Cl)cc2)CC(C)OC(=O)O1` (stereo not given), the growth inhibition was -5.75%.

For `CCc1c(Cl)nc(N)nc1Nc1ccc(C)cc1`, the growth inhibition is -4.8%.

For `CC[C@H]1CN(C)[C@H]2Cc3c([nH]c4ccccc34)C(=O)C[C@H]1C2C(=O)OC` (stereo not given in full), the growth inhibition is -0.95%.

In the case of `CC(=O)N(C)c1ccc(N=CN(C)C)cc1`, the growth inhibition was -27.5%.

Turning to `CN=[N+]([O-])c1ccccc1`, the growth inhibition was 17.9%.

As for `O=C(O)c1ccc(C2CCCCC2O)cc1` (stereo not given), the growth inhibition is 6.15%.

Turning to `CCCCCCCC(CCCCCCC)C(=O)OCCO`, the growth inhibition was -7.9%.

Take `S=C1Cc2c(-c3ccccc3)cc(-c3ccc(Cl)cc3)nc2-c2ccccc2N1`: the growth inhibition was -3.85%.

On to `COc1ccc(CCN=C2CCC(C(=O)NCCc3ccc(OC)c(OC)c3)N2)cc1OC` (stereo not given), for which the growth inhibition was -18.9%.

With `CCCCCCCCCCC1OCC(CC)([N+](=O)[O-])CO1` (stereo not given), the growth inhibition was -27.9%.

Regarding `CCOC(=O)c1ccc(NC(=O)/C=C/c2ccccc2)cc1`, the growth inhibition is 11.4%.

Take `CCN(CC)CCOCC(=O)Nc1ccccc1C`: the growth inhibition is 4.8%.

In the case of `CCCCCCCCC1CCC(=O)O1` (stereo not given), the growth inhibition is 1.8%.

Take `CCCCCC1OCC(C)(C)CO1`: the growth inhibition was -2.05%.

For the compound `O=[N+]([O-])c1cccc(-c2cc3ccccn3c2)c1`, the growth inhibition was 7%.

Consider `C(=Nc1ccc(N2CCOCC2)cc1)c1ccc2c(c1)OCO2`, for which the growth inhibition is -7%.

For the compound `CCOC(=O)C(CN)c1ccccc1` (stereo not given), the growth inhibition is -9.5%.

Turning to `Cc1cc2c3ccccc3n(C)c2c2c1C(=O)c1ccccc1C2=O`, the growth inhibition was 28%.

As to `CCOc1ccc(C2=NN(CC)C(=O)C(C3C(=O)N(c4ccccc4)N=C3C)C2)cc1` (stereo not given), the growth inhibition is -7.3%.

Take `CNc1ccc2c(c1)C(=O)c1ccccc1-2`: the growth inhibition was 14.4%.

Regarding `CCN(CC)CCC(=O)O[C@H]1CC[C@H](CC(C)[C@H]2CC(=O)C(C)C=C(C)[C@H](OC(=O)CCN(CC)CC)C(OC)C(=O)[C@@H](C)CC(C)/C=C/C=C/C=C(C)C(OC)CC3CC[C@H](C)[C@](O)(O3)C(=O)C(=O)N3CCCCC3C(=O)O2)CC1OC` (stereo not given in full), the growth inhibition was 91.8% (active).

On to `CNC(C)C#N` (stereo not given), for which the growth inhibition is -11.6%.

On to `Cc1ccc(NCCN)c2c(=O)c3cc(O)ccc3sc12`, for which the growth inhibition is 32.3%.

In the case of `Cc1cc2ccccc2n1C`, the growth inhibition is 5.45%.

Consider `O=C(/C=C(\N=P(c1ccccc1)(c1ccccc1)c1ccccc1)C(F)(F)C(F)(F)C(F)(F)C(F)(F)C(F)(F)C(F)(F)C(F)(F)F)c1ccccc1`, for which the growth inhibition was -13.2%.

As to `OC(CCl)CN1CCN(CC(O)CCl)CC1` (stereo not given), the growth inhibition is 12.3%.

With `CC(C)(C)OC(=O)NC(CC(N)=O)C(=O)O` (stereo not given), the growth inhibition was -6%.

Turning to `CN(C)Cc1ccccc1C(=C(c1ccccc1)c1ccccc1)c1ccccc1`, the growth inhibition was -4.65%.

With `CC[N+](C)(CC)c1cccc(OC(=O)N2CCCCC2)c1`, the growth inhibition is 3.45%.

As to `COC(=O)c1sc2c(=O)c(C(=O)OC)c(C(=O)OC)sc2c(=O)c1C(=O)OC`, the growth inhibition is 27.4%.

Regarding `CCOC(=O)C1=C(C)NC(C)=C(C(=O)OCC)C1C`, the growth inhibition was -35.9%.
